# Results from PubChem BioAssay.
# Experiment: compound effects on hepatocellular carcinoma cell viability – HepG2, calcein-AM fluorescence, 48 h, basal, profiling panel (AID 1164); also: test concentration not given here
# Settings: higher = more signal
row,SMILES,z-score
1,C=C(COC)/C(=C/C[C@@H](OC(C)=O)c1ccc(CO)o1)c1cnc2ccccc2c1,-0.856
2,COc1ccc(C#Cc2ccc3c(c2)[C@]2(C(=O)N3)[C@H](c3ccccc3OCCO)N3[C@H](c4ccccc4)[C@H](c4ccccc4)OC(=O)[C@H]3[C@@H]2C(=O)O)cc1,-2.53
3,COc1ccc([Si](C)(C)[C@@H]2[C@@H](CC(=O)N3Cc4ccccc4C[C@H]3CO)O[C@]3(C(=O)N(C)c4c(Br)cc(C)cc43)[C@H]2C)cc1,-3.73
4,C=C(CCCC)C(=O)CC[C@@H](OC(=O)c1cccnc1)c1ccc(CO)o1,0.909
5,Cc1ccc(S[C@]2(C(=O)NCC(C)C)CC(=O)N(Cc3cc(C(F)(F)F)cc(C(F)(F)F)c3)[C@@H]2c2ccc(CO)cc2I)cc1,-0.588
6,CO[C@H]1O[C@H](CO)[C@@H](OC(=O)Nc2ccc(Br)cc2)[C@H](OC(=O)c2cc3ccccc3[nH]2)[C@H]1OC(=O)c1cc2ccccc2[nH]1,-2.58
7,CCc1oc(CC[C@@H](CO)NC(=O)NCCn2cc(C3(O)CCCCC3)nn2)c(C(=O)OC)c1C(=O)OC,-0.68
8,COc1ccc(C(=O)Nc2ccc(CN3C(=O)[C@@]4(O[C@@H](CCn5cc([C@H](O)c6ccccc6)nn5)[C@H]([Si](C)(C)c5ccc(OC)cc5)[C@H]4C)c4ccccc43)cc2)cc1,-4.62
9,Cc1ccc(C(C)CC(O)C2C=CC3C(=O)N(c4ccccc4)C(=O)C3N2Nc2ccc([N+](=O)[O-])cc2)o1 (stereo not given),0.268
10,COCCCNC(=O)[C@@]1(Cc2ccccc2N=[N+]=[N-])N=C(c2ccc(OCCCO)cc2)O[C@H]1c1ccccc1N=[N+]=[N-],-1.37
11,COCCOC(=O)N1C(=O)[C@@]2(c3cc(C#Cc4ccc(OC)cc4)ccc31)[C@H](c1ccccc1OCCO)N1[C@H](c3ccccc3)[C@H](c3ccccc3)OC(=O)[C@H]1[C@@H]2C(=O)N1CCN(c2ncccn2)CC1,0.348
12,COc1cc2c(cc1OC)CN(C(=O)[C@H]1[C@@H]3C(=O)O[C@@H](c4ccccc4)[C@@H](c4ccccc4)N3[C@@H](c3ccc(O)cc3)[C@]13C(=O)Nc1ccc(C#CC4=CCCCC4)cc13)CC2,0.679
13,CCCCc1cn(C[C@H](Cc2ccccc2)NC(=O)N[C@H](CO)CCc2oc(C(C)=O)c(C(=O)OC)c2C(=O)OC)nn1,0.132
14,CN(C)C(=O)[C@]1(Cc2ccccc2N=[N+]=[N-])N=C(c2ccc(OCCCO)cc2)O[C@@H]1c1ccccc1,0.351
15,C=CCNC(=O)[C@@H]1[C@H]2C(=O)O[C@H](c3ccccc3)[C@H](c3ccccc3)N2[C@H](c2ccc(OCCO)cc2)[C@@]12C(=O)Nc1ccc(C#CCCO)cc12,1.27
16,[N-]=[N+]=NCc1ccccc1C[C@]1(C(=O)N2CCOCC2)N=C(c2ccc(OCCCO)cc2)O[C@H]1c1ccccc1N=[N+]=[N-],-0.956
17,C=CCNC(=O)[C@H]1[C@@H]2C(=O)O[C@@H](c3ccccc3)[C@@H](c3ccccc3)N2[C@@H](c2ccc(OCCO)cc2)[C@]12C(=O)Nc1ccc(C#CC3=CCCCC3)cc12,-1.17
18,COC(=O)[C@@]1(Cc2ccc(OC)cc2)[C@H]2c3cc(C(=O)N4CCCC4)n(Cc4ccccc4)c3C[C@H]2CN1C(=O)c1ccccc1,-0.331
19,CCCC[C@@H]1C[C@H]1[C@@H](NC(=O)c1ccco1)c1ccc(C(=O)OC)cc1,-0.998
20,C=CCOC(=O)[C@H]1[C@@H]2C(=O)O[C@@H](c3ccccc3)[C@@H](c3ccccc3)N2[C@@H](c2ccc(OCCOC(=O)[C@H]3C[C@H]4C(=O)N[C@@H](CC(C)C)C(=O)N4[C@H]3c3ccc(O)cc3)cc2)[C@]12C(=O)Nc1ccc(I)cc12,1.8
21,COC(=O)c1c(CC[C@@H](CO)NC(=O)N[C@@H](C)Cn2cc(C3(O)CCCCC3)nn2)oc(C(C)=O)c1C(=O)OC,-0.0256
22,CC(C)N1C(=O)[C@@]2(Cc3ccccc31)c1ccccc1C(=O)N(C1CCCCC1)[C@H]2c1ccc(CO)cc1,-0.775
23,CN(C)CCCNC(=O)[C@@]1(c2ccc([N+](=O)[O-])cc2)CC(=O)N(C2CCCCC2)[C@@H]1c1ccc(CO)cc1I,-5.13
24,CCOC(=O)C[C@H]1[C@H](OC(=O)c2ccc(C(=O)c3ccccc3)cc2)[C@@H](NC(=O)c2ccc(-c3ccccc3)cc2)c2cc(OCCCO)ccc2N1C(=O)c1ccccc1,0.2
25,C=CCNC(=O)[C@@H]1[C@H]2C(=O)O[C@H](c3ccccc3)[C@H](c3ccccc3)N2[C@H](c2ccc(OCCO)cc2)[C@@]12C(=O)Nc1ccc(C#Cc3ccc(OC)cc3)cc12,-0.969
